Laboratory results taken from PubChem BioAssay AID1159580 (chemical genetic matrix, 2015).
Screen size: about 5,500 compounds; about 2,000 (36%) were called active. About 18% were inconclusive and are not listed. Rule as the data show it: active = normalized growth mostly below about 0.91 (no sharp cut-off); inconclusive = no clear call, values can overlap the other calls; inactive = mostly above about 0.92. This is one part of the list.

Experiment: chemical genetic growth profiling, strain panel (AID 1159580);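 also: tested at 20 µM; growth read once vehicle control cultures reached saturation at 30 °C; 1 = growth at the plate median or of vehicle wells; lower values mean less growth of the strain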
Conditions: growth OD

Measured: normalized growth

CCCCN(CCCC)CCCOC(=O)c1ccc(N)cc1
inactive: S. cerevisiae deletion strains, locus YJR075W, strain HOC1, active compounds read low 0.981 | S. cerevisiae deletion strains, locus YKL009W, strain mrt4, active compounds read low 0.989 | S. cerevisiae deletion strains, locus YKL068W, active compounds read low 0.969 | S. cerevisiae deletion strains, locus YKL085W, strain MDH1 (second series), active compounds read low 0.987 | S. cerevisiae deletion strains, locus YKL085W, strain MDH1, active compounds read low 0.987 | S. cerevisiae deletion strains, locus YKL160W, strain elf1, active compounds read low 0.995 | S. cerevisiae deletion strains, locus YKL190W, strain CNB1, active compounds read low 0.988 | S. cerevisiae deletion strains, locus YKR001C, strain vps1, active compounds read low 0.98 | S. cerevisiae deletion strains, locus YKR026C, strain gcn3, active compounds read low 0.993 | S. cerevisiae deletion strains, locus YKR091W, strain srl3, active compounds read low 0.992 | S. cerevisiae deletion strains, locus YLL001W, strain dnm1, active compounds read low 0.996 | S. cerevisiae deletion strains, locus YLL026W, active compounds read low 0.995 | S. cerevisiae deletion strains, locus YLL041C, strain sdh2, active compounds read low 0.995 | S. cerevisiae deletion strains, locus YLR027C, strain aat2, active compounds read low 0.996 | S. cerevisiae deletion strains, locus YLR039C, strain RIC1, active compounds read low 0.863 | S. cerevisiae deletion strains, locus YLR058C, strain SHM2, active compounds read low 0.99 | S. cerevisiae deletion strains, locus YLR102C, strain apc9, active compounds read low 1.01 | S. cerevisiae deletion strains, locus YLR113W, strain HOG1, active compounds read low 0.986 | S. cerevisiae deletion strains, locus YLR221C, strain rsa3, active compounds read low 0.98 | S. cerevisiae deletion strains, locus YLR258W, strain gsy2, active compounds read low 0.985 | S. cerevisiae deletion strains, locus YLR262C, strain YPT6 (second series), active compounds read low 0.935 | S. cerevisiae deletion strains, locus YLR262C, strain YPT6, active compounds read low 0.876 | S. cerevisiae deletion strains, locus YLR268W, strain sec22, active compounds read low 0.92 | S. cerevisiae deletion strains, locus YLR320W, strain mms22, active compounds read low 0.993 | S. cerevisiae deletion strains, locus YLR330W, strain CHS5, active compounds read low 0.988 | S. cerevisiae deletion strains, locus YLR342W, strain FKS1 (second series), active compounds read low 1.06 | S. cerevisiae deletion strains, locus YLR342W, strain FKS1, active compounds read low 0.996 | S. cerevisiae deletion strains, locus YLR357W, strain rsc2, active compounds read low 0.99 | S. cerevisiae deletion strains, locus YLR370C, strain arc18, active compounds read low 0.995 | S. cerevisiae deletion strains, locus YLR371W, strain rom2, active compounds read low 0.992 | S. cerevisiae deletion strains, locus YLR384C, strain iki3, active compounds read low 0.995 | S. cerevisiae deletion strains, locus YLR418C, strain cdc73, active compounds read low 1.02 | S. cerevisiae deletion strains, locus YML016C, strain PPZ1, active compounds read low 0.993 | S. cerevisiae deletion strains, locus YML032C, strain rad52, active compounds read low 0.965 | S. cerevisiae deletion strains, locus YML120C, strain ndi1, active compounds read low 0.988 | S. cerevisiae deletion strains, locus YML124C, strain tub3, active compounds read low 0.997 | S. cerevisiae deletion strains, locus YMR058W, strain fet3, active compounds read low 0.999 | S. cerevisiae deletion strains, locus YMR078C, strain ctf18, active compounds read low 0.993 | S. cerevisiae deletion strains, locus YMR125W, strain sto1, active compounds read low 0.992 | S. cerevisiae deletion strains, locus YMR129W, active compounds read low 0.988 | S. cerevisiae deletion strains, locus YMR205C, strain PFK2, active compounds read low 0.991 | S. cerevisiae deletion strains, locus YMR223W, strain ubp8, active compounds read low 1.01 | S. cerevisiae deletion strains, locus YMR231W, strain pep5, active compounds read low 0.997 | S. cerevisiae deletion strains, locus YMR263W, strain SAP30, active compounds read low 0.982 | S. cerevisiae deletion strains, locus YMR307W, strain GAS1, active compounds read low 1.06 | S. cerevisiae deletion strains, locus YNL067W, strain RPL9B, active compounds read low 0.963 | S. cerevisiae deletion strains, locus YNL071W, strain lat1, active compounds read low 0.994 | S. cerevisiae deletion strains, locus YNL128W, strain TEP1, active compounds read low 0.994 | S. cerevisiae deletion strains, locus YNL153C, strain GIM3, active compounds read low 0.976 | S. cerevisiae deletion strains, locus YNL183C, strain NPR1, active compounds read low 0.921 | S. cerevisiae deletion strains, locus YNL209W, strain ssb2, active compounds read low 0.985 | S. cerevisiae deletion strains, locus YNL233W, strain BNI4, active compounds read low 0.985 | S. cerevisiae deletion strains, locus YNL248C, strain rpa49, active compounds read low 0.976 | S. cerevisiae deletion strains, locus YNL250W, strain rad50, active compounds read low 0.983 | S. cerevisiae deletion strains, locus YNL271C, strain bni1, active compounds read low 0.984 | S. cerevisiae deletion strains, locus YNL298W, strain CLA4, active compounds read low 0.978 | S. cerevisiae deletion strains, locus YNL307C, strain MCK1, active compounds read low 0.982 | S. cerevisiae deletion strains, locus YNL322C, strain KRE1 (second series), active compounds read low 0.991 | S. cerevisiae deletion strains, locus YNL322C, strain KRE1, active compounds read low 0.994 | S. cerevisiae deletion strains, locus YNR049C, strain mso1, active compounds read low 0.998 | S. cerevisiae deletion strains, locus YNR052C, strain pop2, active compounds read low 0.992 | S. cerevisiae deletion strains, locus YOL006C, strain TOP1, active compounds read low 0.938 | S. cerevisiae deletion strains, locus YOL012C, strain htz1 0.971 | S. cerevisiae deletion strains, locus YOL147C, strain pex11, active compounds read low 0.989 | S. cerevisiae deletion strains, locus YOR001W, strain rrp6, active compounds read low 0.995 | S. cerevisiae deletion strains, locus YOR061W, strain CKA2, active compounds read low 0.992 | S. cerevisiae deletion strains, locus YOR069W, strain VPS5, active compounds read low 0.995 | S. cerevisiae deletion strains, locus YOR070C, strain gyp1, active compounds read low 0.993 | S. cerevisiae deletion strains, locus YOR080W, strain dia2, active compounds read low 0.996 | S. cerevisiae deletion strains, locus YOR083W, strain WHI5, active compounds read low 0.984 | S. cerevisiae deletion strains, locus YOR106W, strain vam3, active compounds read low 0.995 | S. cerevisiae deletion strains, locus YOR136W, strain idh2, active compounds read low 0.994 | S. cerevisiae deletion strains, locus YOR144C, strain elg1, active compounds read low 0.986 | S. cerevisiae deletion strains, locus YOR184W, strain ser1, active compounds read low 0.979 | S. cerevisiae deletion strains, locus YOR231W, strain MKK1, active compounds read low 0.961 | S. cerevisiae deletion strains, locus YOR265W, strain rbl2, active compounds read low 0.998 | S. cerevisiae deletion strains, locus YOR270C, strain vph1, active compounds read low 1.01 | S. cerevisiae deletion strains, locus YOR290C, strain snf2, active compounds read low 0.986 | S. cerevisiae deletion strains, locus YOR316C, strain cot1, active compounds read low 0.978 | S. cerevisiae deletion strains, locus YPL051W, strain arl3, active compounds read low 0.995 | S. cerevisiae deletion strains, locus YPL055C, strain LGE1, active compounds read low 0.986 | S. cerevisiae deletion strains, locus YPL078C, strain atp4, active compounds read low 0.988 | S. cerevisiae deletion strains, locus YPL106C, strain sse1, active compounds read low 0.977 | S. cerevisiae deletion strains, locus YPL240C, strain hsp82, active compounds read low 0.997 | S. cerevisiae deletion strains, locus YPL241C, strain CIN2, active compounds read low 1 | S. cerevisiae deletion strains, locus YPL256C, strain CLN2, active compounds read low 0.937 | S. cerevisiae deletion strains, locus YPR119W, strain clb2, active compounds read low 0.969 | S. cerevisiae deletion strains, locus YPR141C, strain kar3, active compounds read low 0.987 | S. cerevisiae deletion strains, locus YPR163C, strain tif3, active compounds read low 0.973 | S. cerevisiae deletion strains, locus YPR167C, strain met16, active compounds read low 0.978 | S. cerevisiae deletion strains, strain wtn01, active compounds read low 0.97 | S. cerevisiae strains, strain wild type, active compounds read low 1
